# Reference: PubChem BioAssay (Tox21)
# Records with an inconclusive call do not appear. A call without a number means that no potency is given here. The source made the active and inactive calls. Calls come from the whole dose curve; as a rule, active = well fitted cell-killing curve with a large enough effect in the repeat runs; inconclusive = weak or mixed curves, or effect the other way; inactive = flat fitted curve, though single readings scatter.
# Legend:
# [1] = cAMP Responsive Elements (CRE) small molecule antagonists, cell-based qHTS assay: qHTS cell viability counter screen (AID 2060913); note: nearly all actives have a fitted effect of over 40% in size
# Outline: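 CRE-bla HEK293T cells were seeded in assay medium with 10% dialyzed FBS, incubated 18 hrs at 37 C, then exposed to compounds plus 0.25 uM final NKH477 for 3 hrs. Viability was read by CellTiter-Glo luminescence after 30 min, in the same wells.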
# [2] = cAMP Responsive Elements (CRE) small molecule agonists, cell-based qHTS assay: qHTS cell viability counter screen (AID 2060914); note: nearly all actives have a fitted effect of over 50% in size
# Outline: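 Luminescence read-out (CellTiter-Glo, 30 min RT) of ATP-based viability in CRE-bla HEK 293T cells, run in the same wells as the β-lactamase reporter assay after 3 h compound treatment at 37 °C.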
Structure (SMILES),Potency [1],Potency [2]
O=C(N/N=C/c1ccc([N+](=O)[O-])o1)c1cc([N+](=O)[O-])cc([N+](=O)[O-])c1O,inactive,inactive
C[N+](C)(C)C,inactive,inactive
COc1cccc([C@@]2(O)CCCC[C@@H]2CN(C)C)c1,inactive,inactive
O=[N+]([O-])c1ccccc1,inactive,inactive
N#CCCCl,inactive,inactive
CCOc1cc(OP(=S)(OC)OC)nc(CC)n1,inactive,inactive
CCC(COC(=O)c1cc(OC)c(OC)c(OC)c1)(c1ccccc1)N(C)C (centres undefined),inactive,inactive
O=C1NC(=O)C(=O)C(=O)N1,inactive,inactive
c1ccc(OCC2CO2)cc1 (centres undefined),inactive,inactive
CCOc1cc(Oc2ccc(C(F)(F)F)cc2Cl)ccc1[N+](=O)[O-],inactive,inactive
NNc1ccccc1,inactive,inactive
Cc1ccccc1CCl,inactive,inactive
O=C1OC(=O)C2C1C1(Cl)C(Cl)=C(Cl)C2(Cl)C1(Cl)Cl (centres undefined),inactive,inactive
CN1C(=O)CN=C(c2ccccc2)c2cc(Cl)ccc21,inactive,inactive
CCCCC(CC)COC(=O)OOC(C)(C)C (centres undefined),inactive,inactive
CC1C=[C-]C=C1.[C-]#[O+].[C-]#[O+].[C-]#[O+].[Mn],inactive,inactive
Cl,inactive,inactive
CCCCS(=O)(=O)Cl,inactive,inactive
[CH3][Hg][Cl],inactive,inactive
CC(C)NCC(O)c1ccc(N)c(C#N)c1 (centres undefined),inactive,inactive
CC1CCC(=O)O1 (centres undefined),inactive,inactive
O=C(O)C(Cl)Cl,inactive,inactive
